Laboratory results reported in ChEMBL document CHEMBL4513135, “CO-ADD screening of IQOG CSIS (Spain) compounds”.
“And” between values parts separate entries of the source, which are not always exact repeats. Identical values can stand only once. Measured potencies and affinities stand elsewhere.

Legend:
Staphylococcus aureus = conditions: Concentration 32 ug.mL-1, ASSAY_TEST Inhibition of Bacterial Growth, detection method Absorption (OD600), MEDIA CAMHB, plate type 384well, NBS, CORNING #3640, time 18 hr
Escherichia coli = conditions: Concentration 32 ug.mL-1, ASSAY_TEST Inhibition of Bacterial Growth, detection method Absorption (OD600), MEDIA CAMHB, plate type 384well, NBS, CORNING #3640, time 18 hr

Row | Structure (SMILES) | Inhibition (Staphylococcus aureus) | Inhibition (Escherichia coli) | Inhibition (Staphylococcus aureus; 32 ug/mL) | Inhibition (Escherichia coli; 32 ug/mL)
1 | CN(C)c1nc2nc3c(c(N)c2c(-c2ccccc2)c1C#N)CCCC3 | 5.71% | -1.51% |  | 
2 | N#CC1(Br)C(=NBr)Oc2ccc3ccccc3c2C1c1ccccc1[N+](=O)[O-] (stereo unspecified) | 23.03% | -25.63% |  | 
3 | N#CC1(Br)C(=N)Oc2ccc3ccccc3c2C1c1ccccc1 (stereo unspecified) |  |  | 27.29% and 36.87% | -8.37% and -7.39%
4 | CCOC(=O)c1c(C)[nH]c(=O)c(C#N)c1-c1ccccc1 | 37.77% | -18.87% |  | 
5 | O=C(N/N=C/c1c[nH]c2ccccc12)c1ccco1 | 13.11% | 12.98% |  | 
6 | COc1ccc2cc(C=O)c(Cl)nc2c1 | 17.7% | 25.34% |  | 
7 | N#Cc1c(Cl)nc(Sc2ccccc2)c(C#N)c1-c1ccccc1 | 3.48% | -17.27% |  | 
8 | c1ccc(COc2ccc3[nH]ccc3c2)cc1 | 4.67% | 3.23% |  | 
9 | Cc1nc(Nc2ccccc2)c2cnn(-c3ccccc3)c2n1 | 6.87% | 6.44% |  | 
10 | N#Cc1c(Cl)nc(Cl)c(C#N)c1-c1ccccc1 | 37.97% | -3.96% |  | 
11 | C#CCNc1ncc(C#N)c(N)n1 | 8.61% | -16.66% |  | 
12 | CNC(=O)NC1(C(=O)O)CC1c1ccccc1 (stereo unspecified) | 10.75% | 8.23% |  | 
13 | O=C(NNCc1c[nH]c2ccccc12)c1cccc2ccccc12 | -2.49% | 3.58% |  | 
14 | CSC1=NC2(CC2c2ccccc2)C(=O)N1C (stereo unspecified) | -3.53% | -1.26% |  | 
15 | C=C=CCN(C)Cc1cc2ccccc2n1C.O=C(O)C(=O)O | 31.58% | -19.52% |  | 
16 | C#CCN1CCc2nc3nc(N4CCCC4)c(C#N)cc3c(N)c2C1 | 24.32% | -2.2% |  | 
17 | Cl.N#Cc1cc(C#N)c(N2CCCC2)nc1Cl | 37.39% | -6.69% |  | 
18 | N#Cc1c(N)nc(S)c(C#N)c1-c1ccccc1 | 14.03% | 9.92% |  | 
19 | Nc1c2c(nc3c1C(c1ccc([N+](=O)[O-])cc1)c1ccc4ccccc4c1O3)CCCC2 (stereo unspecified) | -9.37% | -12.22% |  | 

Row | Structure (SMILES) | Inhibition (Staphylococcus aureus) | Inhibition (Escherichia coli) | Inhibition (Staphylococcus aureus; 32 ug/mL) | Inhibition (Escherichia coli; 32 ug/mL)
20 | CCOC(=O)c1cc2ccccc2[nH]1 | 8.39% | 13.65% |  | 
21 | CC/C(C)=N/NC(=O)Cc1c[nH]c2ccccc12 | -7.02% | -3.01% |  | 
22 | O=C(N/N=C/c1c[nH]c2ccccc12)C(c1ccccc1)c1ccccc1 | 7.26% | 7.64% |  | 
23 | COc1ccc(C2c3c(ccc4ccccc34)OC(=N)C2(Br)C#N)cc1 (stereo unspecified) | 26.69% | -14.26% |  | 
24 | C#CCN(C)c1nc(NCCCCC2CCN(Cc3ccccc3)CC2)c(C#N)cc1C#N | 0.89% | -7.65% |  | 
25 | OCc1c(-c2ccc(Br)cc2)nc2ccccn12 | 6.46% | 0.77% |  | 
26 | CS(=O)(=O)O[C@H]1CC[C@H](OS(C)(=O)=O)CC1 | 29.12% | -5.59% |  | 
27 | Cc1ccc(C2c3ccc4ccccc4c3Oc3nc4c(c(N)c32)CCCC4)cc1 (stereo unspecified) | -4.73% | -12.25% |  | 
28 | C#CCN(C)Cc1cc2cc(OCCCCC3CCN(Cc4ccccc4)CC3)ccc2n1C | 38.42% | -8.55% |  | 
29 | Nc1c2c(nc3c1C(c1ccc([N+](=O)[O-])cc1)c1c(ccc4ccccc14)O3)CCCC2 (stereo unspecified) | 18.24% | 7.89% |  | 
30 | CCOC(=O)/C(C#N)=C\c1ccc(Cl)cc1 | 19.96% | 11.69% |  | 
31 | N#Cc1c(N)nc2c(c1-c1ccccc1)CN(Cc1ccccc1)CC2 | 12.81% | 10.61% |  | 
32 | Cc1ccc2nc(Cl)c(/C=N/C(C)(C)C)cc2c1 | 28.46% | 12.92% |  | 
33 | Cl.Cl.Cn1c(CNc2ccccc2)cc2cc(OCCCC3CCN(Cc4ccccc4)CC3)ccc21 | 21.22% | -8.49% |  | 
34 | Cc1ccc(/C=C(\C#N)C(=O)c2ccccc2)cc1 | 25.42% | 15.2% |  | 
35 | CN(C)c1nc(N)c(C#N)c(-c2ccccc2)c1C#N | 7.52% | 0.57% |  | 
36 | CC(=O)CCc1c[nH]c2ccccc12 | 10.48% | 10.88% |  | 
37 | COC(=O)C(=Cc1ccc(OC)cc1)NC(=O)c1ccccc1 | 17.26% | 11.52% |  | 
38 | CN(C)c1nc(N)c(C#N)cc1C#N | 20.41% | 5.07% |  | 
